Assay [1] in a line: BSK_BT_PBMCCytotoxicity: PBMC Cytotoxicity Assessment in the BioMAP Diversity Plus: BT Assay (AID 2284225).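 Note: PBMC viability measured by Alamar Blue dye reduction fluorescence.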 Conditions: primary human B cells with PBMC. The method in brief: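 PBMC (75,000/well) pretreated with compound 1 h, then activated with SEB and TSST-1 (20 ng/mL each final), incubated 90 h; Alamar Blue added 6 h, fluorescence read at 546/580 nm. Fitted relative to DMSO.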

Assay [2] can be described thus: BSK_BT_Bcell_Proliferation: Viability Assessment in the BioMAP Diversity Plus: BT Assay for B cell Proliferation (AID 2284227). Conditions: primary human B cells with PBMC. The essentials: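 SRB-based protein staining (0.1% SRB after 10% TCA fixation, 560 nm) quantifies proliferation in human B cells co-cultured with PBMC, 72 h post-dosing, with signal gain scored relative to DMSO negative control.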

Read-out in assay [3]: Interleukin 6 (IL6), IL6 (gene 3569)
Briefly: BSK_BT_xIL6: BioMAP Diversity Plus: BT Assay for Interleukin 6 (IL6) Biomarker Activity (AID 2284228). The note with it: primary human B cells with PBMC. The essentials:
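Human B cell plus PBMC co-culture exposed to test chemical for 24 h; secreted IL-6 quantified by Luminex xMAP bead assay. Activity fitted in the positive direction against DMSO as negative control and baseline.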

Read-out in assay [4]: Interleukin 17A (IL17A), IL17A (gene 3605)
Briefly: BSK_BT_xIL17A: BioMAP Diversity Plus: BT Assay for Interleukin 17A (IL17A) Biomarker Activity (AID 2284229). The note with it: primary human B cells with PBMC. The essentials: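 B cells co-cultured with PBMC were exposed to test chemicals, and secreted IL-17A was quantified 24 h after dosing by Luminex xMAP bead immunoassay. Activity was fitted in the gain direction against DMSO as baseline.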

Read-out in assay [5]: Vascular cell adhesion molecule 1 (VCAM1), VCAM1 (gene 7412)
The experiment in a line: BSK_MyoF_VCAM1: BioMAP Diversity Plus: MyoF Assay for Vascular cell adhesion molecule 1 (VCAM1) Biomarker Activity (AID 2284231). Conditions: primary human lung fibroblasts. The essentials:
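Primary human lung fibroblasts were dosed with test chemical for 24 h, then cell-surface VCAM-1 was measured by ELISA. Activity was fitted in the positive direction against DMSO as negative control and baseline.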

Read-out in assay [6]: Collagen I, COL1A1 (gene 1277)
Briefly: BSK_MyoF_CollagenI: BioMAP Diversity Plus: MyoF Assay for Collagen I Biomarker Activity (AID 2284238). Conditions: primary human lung fibroblasts. The essentials:
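Human lung fibroblasts were exposed to test chemical for 24 h, then Collagen I was quantified by ELISA. Activity was fitted in the increasing direction against DMSO as the negative control and baseline.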

Read-out in assay [7]: Collagen III, COL3A1 (gene 1281)
Briefly: BSK_MyoF_CollagenIII: BioMAP Diversity Plus: MyoF Assay for Collagen III Biomarker Activity (AID 2284239). Conditions: primary human lung fibroblasts. The method in brief: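 Human lung fibroblasts were dosed with chemicals and, 24 hours later, collagen III was measured by ELISA. Activity was fitted in the positive direction against the DMSO negative-control baseline.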

Read-out in assay [8]: Interleukin 17F (IL17F), IL17F (gene 112744)
Briefly: BSK_BT_xIL17F: BioMAP Diversity Plus: BT Assay for Interleukin 17F (IL17F) Biomarker Activity (AID 2284243). Conditions: primary human B cells with PBMC. The essentials:
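B cell/PBMC co-culture (human primary), 24 h compound exposure; sIL-17F by Luminex xMAP; gain-of-signal fit vs DMSO baseline.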

Read-out in assay [9]: Actin alpha 1 (ACTA1), ACTA1 (gene 58)
Briefly: BSK_MyoF_ACTA1: BioMAP Diversity Plus: MyoF Assay for Actin alpha 1 (ACTA1) Biomarker Activity (AID 2284244). The note with it: primary human lung fibroblasts. The method in brief:
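Lung fibroblasts, human primary, 24 h compound exposure → a-SMA ELISA. Positive-direction fit vs DMSO control.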

A short description of assay [10]: UKN4_HCS_LUHMES_cell_viability: Viability Assessment in the University of Konstanz (UKN) Leist Lab Neurite Outgrowth Assay in human LUHMES cells (UKN4) (AID 2284232). The essentials:
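Fluorescence intensity from high-content imaging of Hoechst H-33342/calcein-AM-stained cells served as the viability read-out. Human LUHMES precursors were differentiated 2 days, replated and treated 24 h; curves were fitted bidirectionally against DMSO.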

Assay [11] is described as follows: UKN2_HCS_IMR90_cell_viability: Viability Assessment in the University of Konstanz (UKN) Leist Lab Neural Crest Cell Migration Assay in human induced IMR90 Pluripotent Stem Cells (UKN2) (AID 2284233).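 Note: viability of neural crest cells differentiated from IMR90 iPSC measured by calcein-AM fluorescence imaging; cells exposed to compound for 24 h after a 24 h migration phase.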 The essentials: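 Human IMR90-derived neural crest cells were allowed to migrate for 24 h into a cell-free zone, then exposed to test chemicals for 24 h. Calcein-AM and Hoechst staining with high-content imaging gave viability, analysed against DMSO baseline.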

Active and inactive are the calls of the source. Rule for the calls: active = hit-call score of the fitted dose curve at least 0.9, where 1 is the maximum; inactive = score below 0.9.

As for `Cc1cc(Cl)ccc1N`, the outcome in assay [1], in assay [2], in [3], in [4], in [5] and in assay [6] was inactive. Further, the result in [7], in assay [8] and in assay [9] was inactive.
The AC50 is the concentration at which the activity in the assay is half-maximal. In the case of `CCOP(=O)(OCC)OC(=CCl)c1ccc(Cl)cc1Cl`, the result in assay [1], in assay [2], in assay [4] and in assay [8] was inactive. The AC50 in assay [3] was 10.4 µM (active); in assay [5], 31.2 µM (active); in [6], 35.8 µM (active); in assay [7], 30.7 µM (active); in assay [9], 30.5 µM (active).
Turning to `O=S(=O)(c1ccc(Cl)cc1)c1cc(Cl)c(Cl)cc1Cl`, the outcome in assay [1], in assay [3], in assay [4], in [5], in assay [6] and in assay [7] was inactive. Also, in assay [9], the result was inactive. The AC50 in assay [2] is 30.1 µM (active); in [8] it was 25.1 µM (active).
On to `O=S1OC[C@@H]2[C@H](CO1)[C@]1(Cl)C(Cl)=C(Cl)[C@@]2(Cl)C1(Cl)Cl` (stereo partly drawn), for which, in assay [10], the AC50 was 27 µM (active). The outcome in assay [11] was inactive.
For `NC(=O)CCl`, the result in [1], in [2], in assay [3], in assay [4], in [5] and in assay [6] was inactive. The result in assay [7], in assay [8] and in assay [9] was inactive.
Turning to `CCOC(=O)CC(=O)CCl`, the AC50 in assay [1] is 19 µM (active); in assay [2] it was 16.9 µM (active); in assay [3], 11.8 µM (active); in assay [4], 10.5 µM (active); in [8] it was 12.4 µM (active). The outcome in [5], in assay [6], in assay [7] and in assay [9] was inactive.
Turning to `O=C1C=CC(=O)c2ccccc21`, the AC50 in assay [1] is 0.686 µM (active); in assay [2] it was 0.825 µM (active); in [3], 0.499 µM (active); in assay [4], 0.482 µM (active); in assay [5], 3.72 µM (active); in [6], 4.3 µM (active). The concentration at half-maximal activity (AC50) in assay [7] was 4.13 µM (active); in assay [8], 0.61 µM (active); in [9] it was 4.42 µM (active).
With `COCC(=O)N(c1c(C)cccc1C)[C@H](C)C(=O)OC`, the outcome in assay [1], in [2], in assay [3], in assay [4], in assay [5] and in assay [6] was inactive. Moreover, the outcome in [7], in [8] and in [9] was inactive.
As to `CC(C)(COCC1CO1)COCC1CO1` (stereo not drawn), the result in assay [1], in assay [3], in assay [4], in assay [5], in assay [6] and in assay [7] was inactive. In addition, the result in [9] was inactive. Also, the AC50 is 20 µM (active) in assay [2] and 24.5 µM (active) in [8].
Regarding `O=c1oc2ccccc2c(O)c1C(CC(O)c1ccc(-c2ccc(Br)cc2)cc1)c1ccccc1` (stereo not drawn), the result in assay [1], in assay [2], in assay [3], in assay [4] and in assay [8] was inactive. In addition, the AC50 is 6.21 µM (active) in assay [5], 1.94 µM (active) in [6], 2.53 µM (active) in assay [7] and 2.76 µM (active) in [9].
Take `CCOP(=S)(OCC)SCS(=O)(=O)C(C)(C)C`: the outcome in assay [1], in assay [2], in assay [3], in [4], in assay [5] and in [6] was inactive. Moreover, the outcome in assay [7], in assay [8] and in assay [9] was inactive.
With `[Cl][Sn]([c]1ccccc1)([c]1ccccc1)[c]1ccccc1`, the AC50 was 0.617 µM (active) in assay [1]; 0.423 µM (active) in assay [2]; 0.456 µM (active) in assay [3]; 0.204 µM (active) in assay [4]; 0.0907 µM (active) in [5]; 0.0894 µM (active) in assay [6]. The AC50 in assay [7] is 0.402 µM (active); in [8] it was 0.302 µM (active); in assay [9], 0.102 µM (active).
With `Cc1cc(Cl)ccc1OC(C)C(=O)O` (stereo not drawn), the result in assay [1], in assay [2], in assay [3], in assay [4], in assay [5] and in [6] was inactive. In addition, the outcome in assay [7], in assay [8] and in [9] was inactive.
With `CC(C)N(C(=O)CCl)c1ccccc1`, the AC50 in [1] is 20 µM (active); in assay [2], 9.93 µM (active); in assay [3], 12.3 µM (active); in assay [4], 5.91 µM (active); in assay [5], 2.36 µM (active); in assay [6] it was 3.62 µM (active). Besides, the AC50 in assay [7] was 1.12 µM (active); in [8], 8.76 µM (active); in [9], 2.84 µM (active).
Consider `Cc1cccc(OP(=O)(Oc2cccc(C)c2)Oc2cccc(C)c2)c1`, for which the outcome in assay [1], in [2], in assay [3], in assay [4], in assay [5] and in [6] was inactive. In addition, the outcome in assay [7], in assay [8] and in [9] was inactive.

These data come from PubChem BioAssay (EPA / NIEHS).
